From article PMC11006913
Residue numbers refer to the chain shown, from its start.

Experiments:
Test in all cases: PBM; 200 nM protein, PBS
Conditions in all cases: dsDNA, one strand shown
VENTX [1] = target: T1, VENTX (Homo sapiens, UniProt O95231 78-163, R121Q)
T1 sequence: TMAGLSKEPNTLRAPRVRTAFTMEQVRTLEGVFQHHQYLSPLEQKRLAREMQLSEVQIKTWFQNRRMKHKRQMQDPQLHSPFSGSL

VENTX [2] = target: T2, VENTX (Homo sapiens, UniProt O95231 78-163)
T2 sequence: T1 sequence with Q44R

HOXC10 [3] = target: HOXC10 (Homo sapiens, UniProt Q9NYD6 254-340)
VENTX [4] = target: T3, VENTX (Homo sapiens, UniProt O95231 78-163, Y115F)
T3 sequence: T1 sequence with Y38F, Q44R

HOXB6 [5] = target: HOXB6 (Homo sapiens, UniProt P17509 132-218, K202E)
HOXA2 [6] = target: HOXA2 (Homo sapiens, UniProt O43364 129-215, R185T)
PITX2 = PITX2 (Homo sapiens, UniProt Q99697 72-157)
HOXA2 [7] = target: HOXA2 (Homo sapiens, UniProt O43364 129-215, R185K)
HOXC10 [8] = target: HOXC10 (Homo sapiens, UniProt Q9NYD6 254-340, K271E)
HOXA2 [9] = target: HOXA2 (Homo sapiens, UniProt O43364 129-215, Y150S)
HOXA2 [10] = target: HOXA2 (Homo sapiens, UniProt O43364 129-215)
HOXB6 [11] = target: HOXB6 (Homo sapiens, UniProt P17509 132-218)
PRRX1 [12] = target: PRRX1 (Homo sapiens, UniProt P54821 80-166, F113S)
PRRX1 [13] = target: PRRX1 (Homo sapiens, UniProt P54821 80-166)
ALX3 [14] = target: ALX3 (Homo sapiens, UniProt O95076 139-225, N203Q)
ALX3 [15] = target: ALX3 (Homo sapiens, UniProt O95076 139-225)
ALX3 [16] = target: ALX3 (Homo sapiens, UniProt O95076 139-225, L168Q)
ALX3 [17] = target: ALX3 (Homo sapiens, UniProt O95076 139-225, L168V)
ALX3 [18] = target: ALX3 (Homo sapiens, UniProt O95076 139-225, N203S)
HOXD13 [19] = target: HOXD13 (Homo sapiens, UniProt P35453 263-343, T313R)
NKX2-6 [20] = target: T4, NKX2-6 (Homo sapiens, UniProt A6NCS4 118-204)
T4 sequence: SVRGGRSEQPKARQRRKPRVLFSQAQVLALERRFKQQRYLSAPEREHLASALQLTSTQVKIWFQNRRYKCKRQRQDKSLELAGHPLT

HOXD13 [21] = target: HOXD13 (Homo sapiens, UniProt P35453 263-343)
HOXD13 [22] = target: HOXD13 (Homo sapiens, UniProt P35453 263-343, T313A)
NKX2-6 [23] = target: T5, NKX2-6 (Homo sapiens, UniProt A6NCS4 118-204, F151L)
T5 sequence: T4 sequence with F34L

VAX1 [24] = target: VAX1 (Homo sapiens, UniProt Q5SQQ9 86-172)
VAX1 [25] = target: VAX1 (Homo sapiens, UniProt Q5SQQ9 86-172, T142I)
VAX1 [26] = target: VAX1 (Homo sapiens, UniProt Q5SQQ9 86-172, K157R)
Chain of VAX1 (Homo sapiens, UniProt Q5SQQ9 86-172, K157R) (Q5SQQ9 86-172 K157R): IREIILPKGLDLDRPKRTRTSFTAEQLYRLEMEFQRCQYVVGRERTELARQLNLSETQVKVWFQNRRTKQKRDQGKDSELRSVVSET

Chain of ALX3 (Homo sapiens, UniProt O95076 139-225, L168Q) (O95076 139-225 L168Q): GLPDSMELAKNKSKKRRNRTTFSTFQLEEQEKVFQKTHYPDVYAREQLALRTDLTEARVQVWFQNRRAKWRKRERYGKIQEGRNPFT
Chain of ALX3 (Homo sapiens, UniProt O95076 139-225, L168V) (O95076 139-225 L168V): as the sequence (O95076 139-225 L168Q) above, with Q30V counted along it
Chain of ALX3 (Homo sapiens, UniProt O95076 139-225, N203Q) (O95076 139-225 N203Q): as the sequence (O95076 139-225 L168Q) above, with Q30L, N65Q counted along it
Chain of ALX3 (Homo sapiens, UniProt O95076 139-225, N203S) (O95076 139-225 N203S): as the sequence (O95076 139-225 L168Q) above, with Q30L, N65S counted along it
Chain of HOXC10 (Homo sapiens, UniProt Q9NYD6 254-340, K271E) (Q9NYD6 254-340 K271E): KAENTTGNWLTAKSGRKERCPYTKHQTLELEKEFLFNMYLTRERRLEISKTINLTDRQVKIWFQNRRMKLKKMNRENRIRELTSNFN
Chain of HOXC10 (Homo sapiens, UniProt Q9NYD6 254-340) (Q9NYD6 254-340): as the sequence (Q9NYD6 254-340 K271E) above, with E18K counted along it
Chain of ALX3 (Homo sapiens, UniProt O95076 139-225) (O95076 139-225): as the sequence (O95076 139-225 L168Q) above, with Q30L counted along it
Chain of PRRX1 (Homo sapiens, UniProt P54821 80-166, F113S) (P54821 80-166 F113S): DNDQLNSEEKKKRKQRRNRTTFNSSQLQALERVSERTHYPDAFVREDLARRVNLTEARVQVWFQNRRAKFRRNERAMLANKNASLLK
Chain of PRRX1 (Homo sapiens, UniProt P54821 80-166) (P54821 80-166): as the sequence (P54821 80-166 F113S) above, with S34F counted along it
Chain of HOXD13 (Homo sapiens, UniProt P35453 263-343, T313R) (P35453 263-343 T313R): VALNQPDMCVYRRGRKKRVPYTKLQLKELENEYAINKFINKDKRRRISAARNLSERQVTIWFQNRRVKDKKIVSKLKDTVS
Chain of HOXA2 (Homo sapiens, UniProt O43364 129-215) (O43364 129-215): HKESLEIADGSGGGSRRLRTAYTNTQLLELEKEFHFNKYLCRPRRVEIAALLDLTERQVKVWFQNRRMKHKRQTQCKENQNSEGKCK
Chain of HOXB6 (Homo sapiens, UniProt P17509 132-218, K202E) (P17509 132-218 K202E): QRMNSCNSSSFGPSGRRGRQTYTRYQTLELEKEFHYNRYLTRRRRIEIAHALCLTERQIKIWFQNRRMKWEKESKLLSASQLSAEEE
Chain of VAX1 (Homo sapiens, UniProt Q5SQQ9 86-172, T142I) (Q5SQQ9 86-172 T142I): as the sequence (Q5SQQ9 86-172 K157R) above, with T57I, R72K counted along it
Chain of HOXD13 (Homo sapiens, UniProt P35453 263-343, T313A) (P35453 263-343 T313A): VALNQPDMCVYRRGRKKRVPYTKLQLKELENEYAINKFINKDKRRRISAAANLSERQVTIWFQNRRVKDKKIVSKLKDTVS
Chain of HOXD13 (Homo sapiens, UniProt P35453 263-343) (P35453 263-343): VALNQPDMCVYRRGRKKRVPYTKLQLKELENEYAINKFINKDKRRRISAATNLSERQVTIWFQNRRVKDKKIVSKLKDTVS
Chain of VAX1 (Homo sapiens, UniProt Q5SQQ9 86-172) (Q5SQQ9 86-172): as the sequence (Q5SQQ9 86-172 K157R) above, with R72K counted along it
Chain of HOXA2 (Homo sapiens, UniProt O43364 129-215, R185T) (O43364 129-215 R185T): as the sequence (O43364 129-215) above, with R57T counted along it
Chain of HOXA2 (Homo sapiens, UniProt O43364 129-215, Y150S) (O43364 129-215 Y150S): as the sequence (O43364 129-215) above, with Y22S counted along it
Chain of HOXA2 (Homo sapiens, UniProt O43364 129-215, R185K) (O43364 129-215 R185K): as the sequence (O43364 129-215) above, with R57K counted along it
Chain of HOXB6 (Homo sapiens, UniProt P17509 132-218) (P17509 132-218): as the sequence (P17509 132-218 K202E) above, with E71K counted along it

AGGGGGCG
binding signal (VENTX [1]): 8.25 upbm affinity estimate (log intensity, higher = more binding, comparable within an allelic series) | binding signal (VENTX [2]): 8.25 upbm affinity estimate (log intensity, higher = more binding, comparable within an allelic series) | binding signal (HOXC10 [3]): 10 upbm affinity estimate (log intensity, higher = more binding, comparable within an allelic series) | binding signal (VENTX [4]): 8.23 upbm affinity estimate (log intensity, higher = more binding, comparable within an allelic series) | binding signal (HOXB6 [5]): 9 upbm affinity estimate (log intensity, higher = more binding, comparable within an allelic series) | binding signal (HOXA2 [6]): 7.3 upbm affinity estimate (log intensity, higher = more binding, comparable within an allelic series) | binding signal (PITX2): 8.12 upbm affinity estimate (log intensity, higher = more binding, comparable within an allelic series) | binding signal (HOXA2 [7]): 10.2 upbm affinity estimate (log intensity, higher = more binding, comparable within an allelic series) | binding signal (HOXC10 [8]): 9.95 upbm affinity estimate (log intensity, higher = more binding, comparable within an allelic series) | binding signal (HOXA2 [9]): 10.3 upbm affinity estimate (log intensity, higher = more binding, comparable within an allelic series) | binding signal (HOXA2 [10]): 7.28 upbm affinity estimate (log intensity, higher = more binding, comparable within an allelic series) | binding signal (HOXB6 [11]): 8.93 upbm affinity estimate (log intensity, higher = more binding, comparable within an allelic series)

AAATTCGT
binding signal (VENTX [1]): 9.56 upbm affinity estimate (log intensity, higher = more binding, comparable within an allelic series) | binding signal (VENTX [2]): 9.96 upbm affinity estimate (log intensity, higher = more binding, comparable within an allelic series) | binding signal (VENTX [4]): 9.72 upbm affinity estimate (log intensity, higher = more binding, comparable within an allelic series)

CGATTAGC
binding signal (VENTX [1]): 11.7 upbm affinity estimate (log intensity, higher = more binding, comparable within an allelic series) | binding signal (VENTX [2]): 12.8 upbm affinity estimate (log intensity, higher = more binding, comparable within an allelic series) | binding signal (VENTX [4]): 11.6 upbm affinity estimate (log intensity, higher = more binding, comparable within an allelic series)

GAGTTCCC
binding signal (VENTX [1]): 8.1 upbm affinity estimate (log intensity, higher = more binding, comparable within an allelic series) | binding signal (VENTX [2]): 8.23 upbm affinity estimate (log intensity, higher = more binding, comparable within an allelic series) | binding signal (HOXC10 [3]): 9.93 upbm affinity estimate (log intensity, higher = more binding, comparable within an allelic series) | binding signal (VENTX [4]): 8.22 upbm affinity estimate (log intensity, higher = more binding, comparable within an allelic series) | binding signal (HOXC10 [8]): 10 upbm affinity estimate (log intensity, higher = more binding, comparable within an allelic series)

GCCAACCC
binding signal (VENTX [1]): 8.11 upbm affinity estimate (log intensity, higher = more binding, comparable within an allelic series) | binding signal (VENTX [2]): 7.96 upbm affinity estimate (log intensity, higher = more binding, comparable within an allelic series) | binding signal (PRRX1 [12]): 9.36 upbm affinity estimate (log intensity, higher = more binding, comparable within an allelic series) | binding signal (VENTX [4]): 8.24 upbm affinity estimate (log intensity, higher = more binding, comparable within an allelic series) | binding signal (PRRX1 [13]): 9.21 upbm affinity estimate (log intensity, higher = more binding, comparable within an allelic series)

CCGGGTGC
binding signal (VENTX [1]): 8.11 upbm affinity estimate (log intensity, higher = more binding, comparable within an allelic series) | binding signal (VENTX [2]): 8.38 upbm affinity estimate (log intensity, higher = more binding, comparable within an allelic series) | binding signal (VENTX [4]): 8.21 upbm affinity estimate (log intensity, higher = more binding, comparable within an allelic series)

CAGGGGGG
binding signal (VENTX [1]): 8.13 upbm affinity estimate (log intensity, higher = more binding, comparable within an allelic series) | binding signal (VENTX [2]): 8.11 upbm affinity estimate (log intensity, higher = more binding, comparable within an allelic series) | binding signal (VENTX [4]): 8.09 upbm affinity estimate (log intensity, higher = more binding, comparable within an allelic series) | binding signal (ALX3 [14]): 7.62 upbm affinity estimate (log intensity, higher = more binding, comparable within an allelic series) | binding signal (ALX3 [15]): 7.33 upbm affinity estimate (log intensity, higher = more binding, comparable within an allelic series) | binding signal (ALX3 [16]): 7.58 upbm affinity estimate (log intensity, higher = more binding, comparable within an allelic series) | binding signal (ALX3 [17]): 7.5 upbm affinity estimate (log intensity, higher = more binding, comparable within an allelic series) | binding signal (ALX3 [18]): 7.6 upbm affinity estimate (log intensity, higher = more binding, comparable within an allelic series)

CCGGGACC
binding signal (VENTX [1]): 8.02 upbm affinity estimate (log intensity, higher = more binding, comparable within an allelic series) | binding signal (VENTX [2]): 8.2 upbm affinity estimate (log intensity, higher = more binding, comparable within an allelic series) | binding signal (VENTX [4]): 7.98 upbm affinity estimate (log intensity, higher = more binding, comparable within an allelic series) | binding signal (HOXD13 [19]): 9.46 upbm affinity estimate (log intensity, higher = more binding, comparable within an allelic series) | binding signal (NKX2-6 [20]): 9.14 upbm affinity estimate (log intensity, higher = more binding, comparable within an allelic series) | binding signal (HOXD13 [21]): 9.43 upbm affinity estimate (log intensity, higher = more binding, comparable within an allelic series) | binding signal (HOXD13 [22]): 9.37 upbm affinity estimate (log intensity, higher = more binding, comparable within an allelic series) | binding signal (NKX2-6 [23]): 9.26 upbm affinity estimate (log intensity, higher = more binding, comparable within an allelic series)

AGCGTGCC
binding signal (VENTX [1]): 8.06 upbm affinity estimate (log intensity, higher = more binding, comparable within an allelic series) | binding signal (VENTX [2]): 7.96 upbm affinity estimate (log intensity, higher = more binding, comparable within an allelic series) | binding signal (VENTX [4]): 8.06 upbm affinity estimate (log intensity, higher = more binding, comparable within an allelic series) | binding signal (ALX3 [14]): 7.73 upbm affinity estimate (log intensity, higher = more binding, comparable within an allelic series) | binding signal (ALX3 [15]): 7.88 upbm affinity estimate (log intensity, higher = more binding, comparable within an allelic series) | binding signal (VAX1 [24]): 7.14 upbm affinity estimate (log intensity, higher = more binding, comparable within an allelic series) | binding signal (ALX3 [16]): 7.81 upbm affinity estimate (log intensity, higher = more binding, comparable within an allelic series) | binding signal (ALX3 [17]): 7.81 upbm affinity estimate (log intensity, higher = more binding, comparable within an allelic series) | binding signal (VAX1 [25]): 7.18 upbm affinity estimate (log intensity, higher = more binding, comparable within an allelic series) | binding signal (ALX3 [18]): 7.76 upbm affinity estimate (log intensity, higher = more binding, comparable within an allelic series) | binding signal (VAX1 [26]): 7.13 upbm affinity estimate (log intensity, higher = more binding, comparable within an allelic series)
